We go through one compound from PubChem BioAssay (EPA / NIEHS).

Read-out in assay [1]: Matrix Metallopeptidase 3 (MMP3), MMP3 (gene 4314)
As to the kind of experiment: BSK_BF4T_MMP3: BioMAP Diversity Plus: BF4T Assay for Matrix Metallopeptidase 3 (MMP3) Biomarker Activity (AID 2284271). The settings on record: primary human bronchial epithelial cells with fibroblasts. The procedure, abridged:
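MMP-3 level read by ELISA after 24 h chemical exposure of bronchial epithelial cell/dermal fibroblast co-cultures, fitted upward relative to DMSO. Parallel cultures stained with 0.1% SRB after TCA fixation gauge overt cytotoxicity.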

Read-out in assay [2]: Tissue plasminogen activator (tPA), PLAT (gene 5327)
As to the kind of experiment: BSK_BF4T_tPA: BioMAP Diversity Plus: BF4T Assay for Tissue plasminogen activator (tPA) Biomarker Activity (AID 2284272). Particulars: primary human bronchial epithelial cells with fibroblasts. The procedure, abridged: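 tPA level quantified by ELISA at 24 h post-treatment in bronchial epithelial/dermal fibroblast co-cultures, gain of signal scored against DMSO baseline. Parallel cultures stained with 0.1% SRB (560 nm) to flag overt cytotoxicity.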

Read-out in assay [3]: Plasminogen Activator Inhibitor-1 (PAI1), SERPINE1 (gene 5054)
As to the kind of experiment: BSK_BF4T_PAI1: BioMAP Diversity Plus: BF4T Assay for Plasminogen Activator Inhibitor-1 (PAI1) Biomarker Activity (AID 2284273). The settings on record: primary human bronchial epithelial cells with fibroblasts. The procedure, abridged: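 PAI-1 levels quantified by ELISA 24 h post-dosing in bronchial epithelial cell plus dermal fibroblast cultures. Signal gain referenced to DMSO baseline. Sulforhodamine B total-protein staining of parallel wells checked cytotoxicity.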

A short description of assay [4]: BSK_BF4T_SRB: Viability Assessment in the BioMAP Diversity Plus: BF4T Assay (AID 2284274). Particulars: primary human bronchial epithelial cells with fibroblasts. The procedure, abridged:
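Cytotoxicity measured as total protein: cells fixed with 10% TCA, stained with 0.1% SRB, read at 560 nm. Bronchial epithelial/dermal fibroblast co-culture, 24 h after dosing, with positive-direction fitting relative to DMSO.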

Read-out in assay [5]: urokinase Plasminogen Activator (uPA), PLAU (gene 5328)
As to the kind of experiment: BSK_BF4T_uPA: BioMAP Diversity Plus: BF4T Assay for urokinase Plasminogen Activator (uPA) Biomarker Activity (AID 2284275). Particulars: primary human bronchial epithelial cells with fibroblasts. The procedure, abridged: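 uPA levels measured by ELISA at 24 hours in BF4T cultures (bronchial epithelial cells plus dermal fibroblasts) and compared with DMSO; cytotoxicity tracked in parallel cultures by sulforhodamine B staining.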

Read-out in assay [6]: Matrix Metallopeptidase 9 (MMP9), MMP9 (gene 4318)
As to the kind of experiment: BSK_BF4T_MMP9: BioMAP Diversity Plus: BF4T Assay for Matrix Metallopeptidase 9 (MMP9) Biomarker Activity (AID 2284276). The settings on record: primary human bronchial epithelial cells with fibroblasts. The procedure, abridged: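 MMP-9 levels were measured by ELISA after 24 h exposure of bronchial epithelial cell/dermal fibroblast co-cultures, with DMSO as baseline. Parallel cultures were stained with 0.1% SRB after TCA fixation, read at 560 nm, to flag overt cytotoxicity.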

Read-out in assay [7]: Interleukin-8 (IL8), CXCL8 (gene 3576)
As to the kind of experiment: BSK_IMphg_IL8: BioMAP Diversity Plus: IMphg Assay for Interleukin-8 (IL8) Biomarker Activity (AID 2284277). The settings on record: primary human endothelial cells with macrophages. The procedure, abridged:
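IL-8 levels were measured by ELISA 24 h after dosing in primary human venular endothelial cell–macrophage cultures, referenced to DMSO; parallel SRB staining monitored overt cytotoxicity.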

Read-out in assay [8]: Intercellular Adhesion Molecule 1 (ICAM1), ICAM1 (gene 3383)
As to the kind of experiment: BSK_BE3C_ICAM1: BioMAP Diversity Plus: BE3C Assay for Intercellular Adhesion Molecule 1 (ICAM1) Biomarker Activity (AID 2284278).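 Further: cell-surface ICAM-1 protein level quantified by ELISA.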 Particulars: primary human bronchial epithelial cells. The procedure, abridged:
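ICAM-1 quantified by ELISA and fitted against DMSO baseline, 24 h post-dosing in BE3C cultures of primary human lung bronchial epithelial cells. Cytotoxicity checked in parallel cultures by total protein SRB staining.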

Read-out in assay [9]: Interferon-inducible T-cell alpha chemoattractant (ITAC), CXCL11 (gene 6373)
As to the kind of experiment: BSK_BE3C_ITAC: BioMAP Diversity Plus: BE3C Assay for Interferon-inducible T-cell alpha chemoattractant (ITAC) Biomarker Activity (AID 2284279). Particulars: primary human bronchial epithelial cells. The procedure, abridged:
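Steps: dose human bronchial epithelial cells with chemical; incubate 24 h; measure I-TAC by ELISA; fit endpoint in positive direction against DMSO control. Cytotoxicity was checked in parallel cultures by SRB staining at harvest.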

Read-out in assay [10]: Interleukin-8 (IL8), CXCL8 (gene 3576)
As to the kind of experiment: BSK_BE3C_IL8: BioMAP Diversity Plus: BE3C Assay for Interleukin-8 (IL8) Biomarker Activity (AID 2284280). Particulars: primary human bronchial epithelial cells. The procedure, abridged:
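Primary human bronchial epithelial cells (BE3C system) were exposed to test chemical for 24 h, and IL-8 levels were then measured by ELISA. Activity was fitted in the positive (gain-of-signal) direction against a DMSO negative-control baseline.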

Read-out in assay [11]: Epidermal growth factor receptor (EGFR), EGFR (gene 1956)
As to the kind of experiment: BSK_BE3C_EGFR: BioMAP Diversity Plus: BE3C Assay for Epidermal growth factor receptor (EGFR) Biomarker Activity (AID 2284281). Particulars: primary human bronchial epithelial cells. The procedure, abridged:
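Human primary bronchial epithelial cells were exposed to compound for 24 h, and cell-surface EGFR was then quantified by ELISA. Activity was fitted in the positive direction against the DMSO vehicle baseline.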

Read-out in assay [12]: KRT18 (gene 3875)
As to the kind of experiment: BSK_BE3C_Keratin818: BioMAP Diversity Plus: BE3C Assay for Keratin 818 Biomarker Activity (AID 2284282). The settings on record: primary human bronchial epithelial cells. The procedure, abridged:
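ELISA readout of Keratin 8/18 in human primary bronchial epithelial cultures after 24 h chemical exposure, DMSO baseline. Parallel SRB staining (0.1%, TCA-fixed, 560 nm) served as cytotoxicity check.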

Read-out in assay [13]: Matrix Metallopeptidase 9 (MMP9), MMP9 (gene 4318)
As to the kind of experiment: BSK_BE3C_MMP9: BioMAP Diversity Plus: BE3C Assay for Matrix Metallopeptidase 9 (MMP9) Biomarker Activity (AID 2284283). The settings on record: primary human bronchial epithelial cells. The procedure, abridged:
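ELISA read-out of MMP-9 after 24 h compound exposure of human lung bronchial epithelial primary cells (BE3C). Fit in gain direction vs DMSO negative control; total protein by SRB in parallel cultures flagged overt cytotoxicity.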

Read-out in assay [14]: Plasminogen activator inhibitor-1 (PAI1), SERPINE1 (gene 5054)
As to the kind of experiment: BSK_CASM3C_PAI1: BioMAP Diversity Plus: CASM3C Assay for Plasminogen activator inhibitor-1 (PAI1) Biomarker Activity (AID 2284284). Particulars: primary human coronary artery smooth muscle cells.

Read-out in assay [15]: Monocyte Chemoattractant Protein-1 (MCP1), CCL2 (gene 6347)
As to the kind of experiment: BSK_hDFCGF_MCP1: BioMAP Diversity Plus: hDFCGF Assay for Monocyte Chemoattractant Protein-1 (MCP1) Biomarker Activity (AID 2284285). The settings on record: primary human foreskin fibroblasts. The procedure, abridged:
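MCP-1 ELISA readout was taken 24 hours after dosing primary human dermal fibroblasts in the hDFCGF system, with DMSO as baseline. Parallel sulforhodamine B staining of total protein tracked overt cytotoxicity.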

Read-out in assay [16]: Vascular cell adhesion molecule 1 (VCAM1), VCAM1 (gene 7412)
As to the kind of experiment: BSK_IMphg_VCAM1: BioMAP Diversity Plus: IMphg Assay for Vascular cell adhesion molecule 1 (VCAM1) Biomarker Activity (AID 2284286). Particulars: primary human endothelial cells with macrophages. The procedure, abridged:
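ELISA read-out of VCAM-1 on venular endothelial cell/macrophage co-cultures at 24 h post-treatment, with DMSO as baseline and positive-direction fitting. Parallel sulforhodamine B total-protein staining (560 nm) served as the overt cytotoxicity measure.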

Read-out in assay [17]: Intercellular Adhesion Molecule 1 (ICAM1), ICAM1 (gene 3383)
As to the kind of experiment: BSK_hDFCGF_ICAM1: BioMAP Diversity Plus: hDFCGF Assay for Intercellular Adhesion Molecule 1 (ICAM1) Biomarker Activity (AID 2284287). Particulars: primary human foreskin fibroblasts. The procedure, abridged:
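ICAM-1 ELISA readout 24 h after dosing, DMSO as baseline, in human dermal foreskin fibroblast cultures. Cytotoxicity checked in parallel wells by SRB staining (0.1% SRB, 10% TCA fixation, 560 nm).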

Read-out in assay [18]: CD40, CD40 (gene 958)
As to the kind of experiment: BSK_IMphg_CD40: BioMAP Diversity Plus: IMphg Assay for CD40 Biomarker Activity (AID 2284288). The settings on record: primary human endothelial cells with macrophages. The procedure, abridged: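 ELISA read-out of cell-surface CD40 at 24 h in human venular endothelial cell/macrophage co-cultures. Activity fitted in the positive direction against DMSO; parallel SRB staining (560 nm) gauges overt cytotoxicity.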

Read-out in assay [19]: TIMP metallopeptidase inhibitor 2 (TIMP2), TIMP2 (gene 7077)
As to the kind of experiment: BSK_hDFCGF_TIMP2: BioMAP Diversity Plus: hDFCGF Assay for TIMP metallopeptidase inhibitor 2 (TIMP2) Biomarker Activity (AID 2284289). The settings on record: primary human foreskin fibroblasts. The procedure, abridged:
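Primary human foreskin fibroblasts in the hDFCGF system, dosed for 24 h; TIMP-2 level measured by ELISA, fitted in the positive direction against DMSO; cytotoxicity checked in parallel by sulforhodamine B total protein staining.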

Read-out in assay [20]: Interleukin-1 alpha (IL1a), IL1A (gene 3552)
As to the kind of experiment: BSK_IMphg_IL1a: BioMAP Diversity Plus: IMphg Assay for Interleukin-1 alpha (IL1a) Biomarker Activity (AID 2284290). Particulars: primary human endothelial cells with macrophages. The procedure, abridged:
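IL-1α is quantified by ELISA at 24 h in the endothelial/macrophage IMphg co-culture, with gain of signal fitted relative to DMSO. Parallel SRB total-protein staining flags overt toxicity.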

Molecules are shown by their SMILES. The source holds several records for some structures; these can differ, active in one and inactive in another. Active and inactive are the calls of the source. How the source made its calls: active means hit-call score of the fitted dose curve at least 0.9, where 1 is the maximum; inactive means score below 0.9.

In the case of `Cn1cnc([N+](=O)[O-])c1Sc1ncnc2nc[nH]c12`, the outcome in assay [1], in assay [2], in assay [3], in assay [4], in [5] and in [6] was inactive. Besides, the outcome in assay [7], in assay [8], in assay [9], in assay [10], in assay [11] and in assay [12] was inactive. The result in [13], in assay [14], in assay [15], in assay [16], in assay [17] and in assay [18] was inactive. The outcome in assay [19] and in assay [20] was inactive. The values for the AC50 in [2], in assay [16] and in assay [18] were 7.93 µM (active), 9.14 µM (active) and 16.4 µM (active), respectively.

What is called AC50 is the concentration giving half of the maximal activity seen.
